SARS 3CLpro inh-1: SARS-CoV 3CLpro protease inhibition; recombinant SARS-CoV 3CLpro, quenched FRET peptide cleavage; actives 0.14% (n = 290,000); inhibition, % at 6 µM; P0C6X7; in the data active = inhibition above about 12%
BioA inh: BioA (M. tuberculosis) enzyme inhibition; inhibition, % at 9.99 µM; actives 0.096% (n = 360,000); purified M. tuberculosis BioA enzyme, plate reader; in the data active = inhibition above about 40%
BJeLR viability: kills HRASV12-expressing BJeLR cells; BJeLR (HRASV12) viability, CellTiter-Glo ATP luminescence, 48 h; inhibition, % (test concentration not listed); actives 0.17% (n = 300,000); in the data active = inhibition above about 50%
Yp Topo-I inh: inhibitors of Yersinia pestis topoisomerase I; Y. pestis Topo-I cleavage product accumulation, plate reader; activity, % at 10 µM; actives 0.064% (n = 360,000); AID 504884; in the data active = activity above about 50%, passing the limit was not always enough
MazEF act: activators of E. coli MazEF toxin-antitoxin RNase | FAM/BHQ RNA-DNA oligo cleavage fluorescence, 5 h | activation, % at 20 µM | actives 0.32% (n = 350,000) | AID 504720; in the data active = activation above about 50%
Target sequence (P0AE70 whole entry, looked up): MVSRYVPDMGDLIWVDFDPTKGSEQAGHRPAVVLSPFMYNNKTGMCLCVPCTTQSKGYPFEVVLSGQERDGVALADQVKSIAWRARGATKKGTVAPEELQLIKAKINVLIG
PfHsp40 yeast: compounds rescuing yeast from Plasmodium falciparum HSP40 toxicity; AID 504582; actives 0.68% (n = 340,000); growth rescue, % at 12.5 µM; S. cerevisiae expressing PfHsp40, growth rescue, ATP luminescence; in the data active = growth rescue above about 28%, passing the limit was not always enough;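 also: yeast W303a lacking pdr1 and pdr3 grown in galactose medium; growth measured after three days at 30 °C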
SARS 3CLpro inh-2: confirmation of SARS coronavirus 3C-like protease inhibitors; QFRET protease activity assay, 3CLpro; actives 36% (n = 380); inhibition, % at 6 µM; shares compounds with SARS 3CLpro inh-1; in the data active = inhibition above about 13%
* = called active by the depositor; / = no result shown; + = active, no number. Hits are enriched below; roughly 1.1% of the tested compounds scored in any of these assays.

SMILES	SARS 3CLpro inh-1	BioA inh	BJeLR viability	Yp Topo-I inh	MazEF act	PfHsp40 yeast	SARS 3CLpro inh-2
Cc1ccccc1-n1cnc2cc(NCc3cccs3)ccc21	-1	5	3	-3	5	1	/
COc1cc2c(cc1OC)/C(=C/C(=O)c1ccc(C)cc1)NCC2	-2	-1	0	6	4	1	/
C[C@H](CO)N1C[C@H](C)[C@H](CN(C)Cc2ccccc2)Oc2ncc(-c3cccc(F)c3)cc2C1=O	/	2	/	/	/	/	/
CN1CCN(C(=O)C[C@H]2CC[C@H]3[C@@H](COC[C@@H](O)CN3Cc3ccc4c(c3)OCO4)O2)CC1	/	-1	/	/	/	/	/
C=CCc1c(C)nc2c(C)cccc2c1SC(=N)N	16*	0	-9	1	2	0	1
CO[C@H]1CN(C)C(=O)c2ccc(NC(C)=O)cc2OC[C@@H](C)N(C(=O)C2CCOCC2)C[C@H]1C	/	13	/	/	/	/	/
O=c1[nH]c(C2CCN(S(=O)(=O)c3ccccc3F)CC2)nc2c1nnn2Cc1ccc(OC(F)(F)F)cc1	13*	0	-3	45	4	-1	7
CN1C/C(=C\c2ccc(N3CCOCC3)cc2)C(=O)/C(=C/c2ccc(N3CCOCC3)cc2)C1	2	-1	1	3	57*	-1	/
CCn1nc(NS(=O)(=O)c2ccc([N+](=O)[O-])cc2)c2cc3cccc(C)c3nc21	12*	2	-1	-9	-4	0	5
COc1cccc(C(=O)Nc2ccc3c(c2)C(=O)N(C)C[C@H](OC)[C@H](C)CN(C(C)=O)[C@H](C)CO3)c1	/	1	/	/	/	/	/
N#CC(C(=O)NCc1ccccc1)c1nc2ccccc2nc1N1CCCC1 (stereo not drawn)	4	-4	-13	1	+	-1	/
CCOC(=O)Cn1c(S(=O)(=O)Cc2ccc(F)cc2)nc(-c2ccccc2)c1-c1ccccc1	-1	0	10	52*	9	1	/
CC(C)c1cn(CC[C@@H]2CC[C@@H](NS(=O)(=O)c3ccc(Cl)cc3)[C@H](CO)O2)nn1	/	0	/	/	/	/	/
N=C(N)c1ccc(N)cc1	/	0	/	-3	1	67*	/
O=c1c(-c2c(O)cc(O)c3c(=O)cc(-c4ccc(O)cc4)oc23)c(-c2ccc(O)cc2)oc2cc(O)cc(O)c12	/	1	/	-16	-6	105*	/
COc1ccccc1C#Cc1cnc2c(c1)C(=O)N([C@H](C)CO)C[C@H](C)[C@H](CN(C)C)O2	/	1	/	/	/	/	/
Cc1ccc2[nH]c3c(c2c1)CCCC3C(N)=O (stereo not drawn)	3	/	8	-4	0	0	/
C[C@@H]1CCCCO[C@@H](CN(C)Cc2ccc(Cl)c(Cl)c2)[C@H](C)CN([C@@H](C)CO)C(=O)c2cc(NC(=O)Nc3cccc4ccccc34)ccc2O1	/	0	/	/	/	/	/
CCc1ccc(S(=O)(=O)/N=C2\C=C(Nc3ccc(C(=O)O)cc3)C(=O)c3ccccc32)cc1	17*	1	9	4	-1	-1	11
CC(C)(C)C(=O)NC(=S)Nc1sc2c(c1C#N)CCCCC2	34*	/	-19	-9	4	-1	3
Cc1ccc(OCC(=O)N/N=C/c2ccc([N+](=O)[O-])o2)cc1	13*	13	-4	1	-1	0	-6
O=C(Nc1cc(F)ccc1F)N1CCCCN2[C@H](CO)[C@H](c3ccc(-c4cncnc4)cc3)[C@H]2C1	/	7	/	/	/	/	/
O=C(Nc1ccc(OCC(F)(F)C(F)F)c(C(F)(F)F)c1)c1ccccc1O	13*	3	14	-17	3	-1	15*
C/C=C/c1cnc2c(c1)C(=O)N([C@H](C)CO)C[C@H](C)[C@H](CN(C)C(=O)C1CC1)O2	/	-1	/	/	/	/	/
Cc1c2ccncc2c(C)c2c1[nH]c1ccccc12	-9	-16	19	-37	-17	-1	/
SMILES	SARS 3CLpro inh-1	BioA inh	BJeLR viability	Yp Topo-I inh	MazEF act	PfHsp40 yeast	SARS 3CLpro inh-2
C=CCn1c(O)c(N=Nc2ccccc2)c2ccccc21	-3	-2	-4	-1	-9	-1	/
CCc1cc2cc3c(cc2nc1SCC(=O)Nc1c[nH]c(=O)[nH]c1=O)OCO3	5	-1	-7	0	4	1	/
NC(=S)N/N=C/c1ccc(C23CC4CC(CC(C4)C2)C3)cc1	14*	/	3	/	-37	/	-2
C(=C\CSc1nnnn1-c1ccccc1)/CSc1nnnn1-c1ccccc1	3	2	-11	60*	-1	0	/
CCCn1nc(NC(=O)c2cccs2)c2cc3cc(OC)ccc3nc21	6	-2	-9	5	1	68*	/
COC1C(OC(=O)c2ccc(C)[nH]2)C(O)C(Oc2ccc3c(O)c(NC(=O)c4ccc(O)c(CC=C(C)C)c4)c(=O)oc3c2Cl)OC1(C)C (stereo not drawn)	13*	4	/	-4	55*	3	11
Cc1cccc(NS(=O)(=O)c2nnc(NC(=O)c3ccc(Cl)cc3)s2)c1	13*	-2	2	1	0	-1	8
Cc1onc(-c2ccccc2)c1C(=O)NC(=S)Nc1sc2c(c1C#N)CCCC2	-1	/	4	1	-4	0	/
COC(=O)c1ccc(CNC(=O)COC(=O)CCC2CCCC2)cc1	-3	/	2	8	-3	2	/
CO[C@@H]1CN(C)C(=O)c2ccc(NC(=O)C3CCCC3)cc2OC[C@@H](C)N(S(=O)(=O)c2ccc(Cl)cc2)C[C@H]1C	/	-1	/	/	/	/	/
O=Cc1c(C(=O)O)n(CC(=O)O)c2ccccc12	13*	0	10	1	3	0	-1
C[C@@H](NC(=O)C[C@H]1CC[C@H](NC(=O)CN2CCOCC2)[C@@H](CO)O1)c1ccccc1	/	-3	/	/	/	/	/
Cc1ccc(C(=O)O)cc1NC(=S)NC(=O)c1ccc(COc2ccccc2)cc1	16*	4	-7	12	-8	0	13*
Cc1ccc(-c2cc(NC(=O)c3ccccc3[N+](=O)[O-])n[nH]2)cc1	16*	-2	2	-12	6	1	14*
O=C(Cc1ccc(Cl)c(Cl)c1)Nc1cccnc1	23*	8	-9	-7	9	0	21*
Cc1ccc(C(=O)NNC(=S)NC(=O)c2ccccc2)cc1	/	/	3	-2	-13	17	/
COc1ccc(NC(=O)COC(=O)c2ccc([N+](=O)[O-])o2)cc1Cl	2	/	/	-19	2	-1	/
C[C@H](CO)N1C[C@H](C)[C@H](CN(C)Cc2ccccc2)OCCCC[C@H](C)Oc2ccc(NC(=O)Nc3ccc4c(c3)OCO4)cc2C1=O	/	-2	/	/	/	/	/
O=C(O)/C(=C\c1cccc(OCc2ccccc2)c1)c1ccc(F)cc1	16*	4	1	-1	9	2	6
c1ccc2c(N3CCOCC3)nc(-c3ccncc3)nc2c1	2	2	-3	-5	4	1	/
CCOC(=O)c1c(N)sc(C(O)(C(F)(F)F)C(F)(F)F)c1-c1ccccc1	12*	4	-3	1	-1	1	10
Cc1noc(NS(=O)(=O)c2ccc(NC(=O)Nc3ccc(Cl)c(Cl)c3)cc2)c1C	16*	9	-3	-11	1	0	10
